# Screens (PubChem BioAssay)
# An excerpt weighted towards active compounds, which were near 6.3% of everything screened.
# Mdm2 MdmX PPI – human Mdm2/MdmX binding inhibition; O15151+Q00987; SaOS-2 split-luciferase Mdm2/MdmX complementation, luminescence; inhibition, % at 8 µM; hit rate 3% among 330,000;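 active = inhibition of at least 50% at 8 µM in the primary screen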
# tim10-1 inh – growth inhibitors of tim10-1 mutant yeast | hit rate 2.2% among 330,000 | AID 463190 | S. cerevisiae tim10-1 ts strain growth, BacTiter-Glo, 24 h | inhibition, % at 20 µM;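 active = inhibition of at least 40%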;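 also: mutant grown at 25 °C; 0% = DMSO wells with yeast and 100% = wells holding no yeast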
# MPTP inh – inhibitors of mitochondrial permeability transition pore | hit rate 1.4% among 360,000 | isolated mouse mitochondria, Ca2+ swelling absorbance, 30 min | inhibition, % at 10 µM;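 active = inhibition of 50% or more, scaled per plate between neutral and stimulator controls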;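 also: 0% = DMSO wells given calcium and 100% = 1 mM EGTA wells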
# tim23-1 inh – inhibits growth of tim23-1 mutant yeast; S. cerevisiae tim23-1 growth, BacTiter-Glo luminescence, 24 h; inhibition, % at 20 µM; hit rate 1.3% among 330,000; AID 463212;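 active = growth inhibition of the mutant yeast at or above 50%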;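 also: temperature-sensitive mutant grown at 25 °C; plate controls were DMSO-treated mutant yeast for no effect and medium wells lacking yeast for full effect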
# TIM10 inh – inhibits growth of TIM10 yeast strain; inhibition, % at 10 µM; S. cerevisiae TIM10 strain growth, BacTiter-Glo luminescence, 24 h; hit rate 1.4% among 330,000; AID 463195;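 active = inhibition of 40% or more at the single tested concentration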;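 also: wild-type TIM10 isogenic control strain grown at permissive 25 °C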
# TIM10 conf – confirmation of TIM10 yeast growth inhibitors; shares compounds with TIM10 inh; S. cerevisiae tim10 strain growth, BacTiter-Glo luminescence, 24 h; inhibition, % at 10 µM; hit rate 63% among 4,600;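 active = inhibition of yeast growth at or above a set limit in either of two replicates at 10 µM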;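 also: this counterscreen used the strain with wild-type TIM10; 0% = yeast with DMSO and 100% = medium wells lacking yeast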
# Numbers without * were called inactive; · = not tested or not shown.
SMILES,Mdm2 MdmX PPI,tim10-1 inh,MPTP inh,tim23-1 inh,TIM10 inh,TIM10 conf
Cc1c(C(=S)Nc2ccccc2)cnn1-c1ccc([N+](=O)[O-])cc1,-20,38,10,44,43*,-1
Cc1ccc(C)c(Nc2ncccc2C(=O)NCc2cccs2)c1,17,40,4,49,45*,44*
Cc1nc2ccc(NC(=O)c3ccccc3)cc2s1,-92,-5,0,30,44*,7
CCc1nc2c(OCc3ccc(Cl)cc3)cccn2c1N(C)C(=O)c1ccc(C)cc1,·,·,0,·,·,·
COc1ccccc1CNc1ccc(N2CCCCC2)cc1,17,16,-6,13,54*,14
Cc1ccnc(NCc2cc(Cl)ccc2O)c1,·,·,1,·,·,·
COc1ccc(/C=C/C(=O)NCCc2c[nH]c3ccccc23)cc1OC,11,-35,0,5,53*,9
CC(C)COC(=O)N(C)C[C@H]1OCc2cnnn2CCCC(=O)N([C@@H](C)CO)C[C@H]1C,·,·,-2,·,·,·
O=S1(=O)CC(N2CC=CC2)CN1Cc1ccccc1 (stereo unspecified),·,·,1,·,·,·
CN(C)CCCN(Cc1cc2cc3c(cc2[nH]c1=O)OCO3)C(=S)Nc1ccccc1,6,32,-1,40,20,·
COc1ccc(C(=O)COC(=O)C2CCCN2C(=O)C23CC4CC(CC(C4)C2)C3)cc1 (stereo unspecified),6,29,18,34,44*,33*
Cc1cc(-c2nc3ncccc3o2)ccc1NC(=O)c1ccc([N+](=O)[O-])o1,·,·,0,·,·,·
Cc1cccc(-n2c(C)c(-c3ccccc3)[nH]c2=S)c1,-4,33,1,44,43*,38*
CC(C)(C)OC(=O)N1CCN(C(=O)c2ncn3c2c(=O)[nH]c2ccccc23)CC1,·,·,-2,·,·,·
N/C(=N\OC(=O)c1ccc(Cl)cc1)c1ccccn1,-29,37,0,48,62*,47*
O=C(NCc1ccncc1)[C@@H]1CCCN1C(=O)[C@@H]1CCCN1C(=O)c1ccccc1Cl,·,·,-2,·,·,·
CC[C@]12c3[nH]c4cc(CCC(=O)N(C)C)ccc4c3CCN1C(=O)[C@@H](CC(=O)NCCN1CCOCC1)C[C@@H]2C(=O)N1CCN(C(=O)c2ccco2)CC1,-4,-3,0,17,-8,·
CC1CC(C)CN(Cc2nc(N)nc(Nc3ccccc3)n2)C1 (stereo unspecified),-6,-16,-7,0,-17,·
O=C(NCc1ccc(F)cc1F)[C@@H]1CCCN1C(=O)[C@@H]1CCCN1,·,·,-2,·,·,·
Nc1nc(Nc2cccc(F)c2)nc2ccccc12,-236,35,1,29,40,30
Cc1cc(C)c(C)c(S(=O)(=O)N2CCN(c3ccccn3)CC2)c1C,0,18,-2,40,21,·
COc1ccc(-c2nc3ccc(N4CCN(C)CC4)cc3c(=O)[nH]2)cc1,-26,27,2,9,5,·
O=C(c1ccccc1Cl)N(C(=O)c1ccccc1Cl)c1nccc(-c2cccs2)n1,16,27,2,28,42*,10
Cc1ccc(NC(NC(=O)c2ccccn2)C(Cl)(Cl)Cl)cc1 (stereo unspecified),-4,30,2,21,27,·
CCCC(=O)NC(=S)Nc1ccc(NC(=O)c2cccs2)cc1,9,-14,0,20,45*,18
SMILES,Mdm2 MdmX PPI,tim10-1 inh,MPTP inh,tim23-1 inh,TIM10 inh,TIM10 conf
CCOC(=O)C1=C(C)N(C)C(=S)NC1c1cccc(Cl)c1Cl (stereo unspecified),-32,36,2,16,48*,28
O=C(Nc1ccc(NC(=O)c2cccs2)cn1)c1ccccc1,-55,-17,-1,19,42*,30*
Cc1ccc2nc(N(CCN(C)C)C(=O)c3ccc4ccccc4c3)sc2c1,10,20,0,21,13,·
O=C(Nc1ccccc1)c1nc[nH]c1C(=O)NCCCNC(=O)c1[nH]cnc1C(=O)Nc1ccccc1,39,1,-1,13,-5,·
COCc1[nH]nc2c1C(c1sccc1C)C(C#N)=C(N)O2 (stereo unspecified),4,34,2,31,53*,28*
COC(=O)c1ccc(NC(=S)N2CCN(Cc3ccc(Cl)cc3)CC2)cc1,15,37,43,39,49*,36*
COc1ccc(O)c(-c2cc(-c3cccc(Br)c3)n[nH]2)c1,-65,8,3,-52,53*,62*
COc1ccc(-c2cn3c(C)c(C(=O)N4CCN(c5ccccc5)CC4)sc3n2)cc1,·,·,-1,·,·,·
